Test results reported in the supplement of paper PMC10849652.
The full data set covers some 8,800 targets. This sample favours those with a hit. About 0.5% of all pairs of compound and target were hits.

What was measured:
Test in all cases: log2 fold change, soluble protein after heating vs DMSO (PISA); higher = thermal stabilisation; K562 lysate, 10 uM; active = over 0.2 and 3.5 SD of the protein, either way, in both replicates (recomputed)
[1] = compound: C1=CC=C(C=C1)[C@H](COC2=CC3=C(C=C2)NC(=O)N3)NC(=O)C4=CC=CN(C4=O)CC5=CC(=C(C=C5)F)F
How it was run: (§1)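 Thermal stability, expressed as log-two fold change relative to solvent controls, is given from duplicates. Crude K562 extract in PBS pH 7.4 with 1 mM MgCl2, at 1 mg/mL protein, was treated with 10 μM compound for 30 min and heated in aliquots for 3 min across 48°C-58°C. After pooling, adjustment to 0.5% NP-40 at 4°C and centrifugation at 21,000xg for 90 min, supernatant protein was measured by TMTpro 16plex LC-MS/MS with channel sums equalised.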

[2] = compound: CC1=C(SC2=C1C(=N[C@H](C3=NN=C(N32)C)CC(=O)N)C4=CC=C(C=C4)Cl)C
How it was run: as §1

[3] = compound: CC1=C2C(=CC=C1)N=C(N(C2=O)C3=CC=CC=C3C)CN4C=NC5=C(N=CN=C54)N
How it was run: as §1

[4] = compound: Cc1sc2c(c1C)C(c1ccc(Cl)cc1)=N[C@@H](CC(=O)OC(C)(C)C)c1nnc(C)n1-2
How it was run: as §1

[5] = compound: c1ccc([C@@H]2C[C@H]2NC2CCNCC2)cc1
How it was run: as §1

Measured: log2 fold change

ALDH6A1 (UniProt Q02252)
inactive: [1] 0.011 | [2] -0.111 | [3] 0 | [4] 0.02 | [5] -0.061

APAF1 (UniProt O14727)
inactive: [1] -0.013 | [2] 0.004 | [3] 0.022 | [4] 0.012 | [5] 0.02

ACTG1 (UniProt I3L4N8)
inactive: [1] -0.042 | [2] -0.082 | [3] -0.098 | [4] -0.245 | [5] 0.218

AMMECR1 (UniProt Q9Y4X0)
UniProt Q9Y4X0, sequence (Q9Y4X0 whole entry, looked up): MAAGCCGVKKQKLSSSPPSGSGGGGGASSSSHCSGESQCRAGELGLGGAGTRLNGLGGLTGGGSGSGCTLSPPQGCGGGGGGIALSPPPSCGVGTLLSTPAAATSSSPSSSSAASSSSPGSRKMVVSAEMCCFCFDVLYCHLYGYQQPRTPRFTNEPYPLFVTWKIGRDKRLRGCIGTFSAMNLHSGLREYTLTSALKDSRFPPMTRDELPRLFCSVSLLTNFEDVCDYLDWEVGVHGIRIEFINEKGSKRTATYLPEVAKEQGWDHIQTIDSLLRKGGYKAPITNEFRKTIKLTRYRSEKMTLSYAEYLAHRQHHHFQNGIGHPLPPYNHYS
inactive: [1] -0.014 | [2] 0.019 | [3] 0.064 | [4] -0.007 | [5] 0.036

ACTBL2 (UniProt Q562R1)
inactive: [1] 0.138 | [2] -0.194 | [3] -0.016 | [4] 0.106 | [5] 0.365

ALG13 (UniProt Q9NP73)
UniProt Q9NP73, sequence (Q9NP73 whole entry, looked up): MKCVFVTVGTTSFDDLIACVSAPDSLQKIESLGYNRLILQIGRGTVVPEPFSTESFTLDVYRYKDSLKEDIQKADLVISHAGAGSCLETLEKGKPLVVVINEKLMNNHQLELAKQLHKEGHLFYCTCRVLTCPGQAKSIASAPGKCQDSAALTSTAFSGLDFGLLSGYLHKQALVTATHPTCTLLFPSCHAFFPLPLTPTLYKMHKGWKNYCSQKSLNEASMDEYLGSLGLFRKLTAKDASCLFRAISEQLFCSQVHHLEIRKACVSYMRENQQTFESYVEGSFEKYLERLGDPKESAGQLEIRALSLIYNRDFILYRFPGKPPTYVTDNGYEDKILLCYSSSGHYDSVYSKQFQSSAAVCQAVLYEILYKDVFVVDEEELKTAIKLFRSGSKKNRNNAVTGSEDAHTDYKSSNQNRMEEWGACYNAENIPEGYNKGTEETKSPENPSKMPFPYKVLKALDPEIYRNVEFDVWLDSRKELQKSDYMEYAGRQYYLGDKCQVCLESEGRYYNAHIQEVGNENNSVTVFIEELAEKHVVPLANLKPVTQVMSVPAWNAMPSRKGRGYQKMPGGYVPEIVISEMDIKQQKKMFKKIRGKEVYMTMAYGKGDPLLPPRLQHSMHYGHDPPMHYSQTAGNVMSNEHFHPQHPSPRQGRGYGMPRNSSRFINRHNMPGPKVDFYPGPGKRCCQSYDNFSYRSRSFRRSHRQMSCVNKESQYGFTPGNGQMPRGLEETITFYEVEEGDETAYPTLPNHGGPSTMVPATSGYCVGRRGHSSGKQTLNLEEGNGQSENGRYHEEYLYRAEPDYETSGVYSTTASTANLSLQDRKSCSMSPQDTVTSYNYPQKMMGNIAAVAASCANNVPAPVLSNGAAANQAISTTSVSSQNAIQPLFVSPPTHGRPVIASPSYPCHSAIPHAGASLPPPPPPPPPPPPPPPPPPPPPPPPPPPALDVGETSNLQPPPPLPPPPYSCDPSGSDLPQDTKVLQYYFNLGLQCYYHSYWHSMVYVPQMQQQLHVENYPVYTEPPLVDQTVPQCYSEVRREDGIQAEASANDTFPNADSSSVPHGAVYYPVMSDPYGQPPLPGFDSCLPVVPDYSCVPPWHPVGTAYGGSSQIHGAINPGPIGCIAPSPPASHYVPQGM
inactive: [1] -0.015 | [2] -0.018 | [3] 0.09 | [4] 0.037 | [5] -0.087

AIP (UniProt O00170)
inactive: [1] 0.012 | [2] -0.023 | [3] -0.006 | [4] 0.025 | [5] 0.125

ACBD6 (UniProt Q9BR61)
inactive: [1] 0.014 | [2] 0.019 | [3] -0.009 | [4] -0.045 | [5] -0.022

ANKRD54 (UniProt Q6NXT1)
inactive: [1] 0.011 | [2] -0.04 | [3] 0.038 | [4] -0.042 | [5] -0.024

ACSL1 (UniProt P33121)
inactive: [1] -0.136 | [2] 0.004 | [3] 0.014 | [4] 0.063 | [5] 0.021

ANLN (UniProt Q9NQW6)
inactive: [1] 0.04 | [2] -0.014 | [3] 0.053 | [4] 0.015 | [5] 0.005

ANKRD10 (UniProt Q9NXR5)
UniProt Q9NXR5, sequence (Q9NXR5 whole entry, looked up): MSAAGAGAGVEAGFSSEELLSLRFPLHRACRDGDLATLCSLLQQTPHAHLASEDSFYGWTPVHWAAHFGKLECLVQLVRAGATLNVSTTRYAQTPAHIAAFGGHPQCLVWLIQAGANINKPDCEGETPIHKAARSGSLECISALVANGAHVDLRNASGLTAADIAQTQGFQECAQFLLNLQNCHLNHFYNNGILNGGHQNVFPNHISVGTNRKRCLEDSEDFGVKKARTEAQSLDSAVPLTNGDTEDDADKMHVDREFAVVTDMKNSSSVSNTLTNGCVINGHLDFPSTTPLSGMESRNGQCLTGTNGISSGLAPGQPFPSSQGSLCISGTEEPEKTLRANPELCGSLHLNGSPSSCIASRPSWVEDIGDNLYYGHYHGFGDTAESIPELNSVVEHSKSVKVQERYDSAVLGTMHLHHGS
inactive: [1] -0.131 | [2] -0.027 | [3] 0.025 | [4] 0.06 | [5] -0.019

ASPH (UniProt Q12797)
inactive: [1] 0.006 | [2] 0.028 | [3] 0 | [4] -0.045 | [5] 0.026

ADD1 isoform 3 (UniProt P35611)
UniProt P35611, sequence (P35611 whole entry, looked up): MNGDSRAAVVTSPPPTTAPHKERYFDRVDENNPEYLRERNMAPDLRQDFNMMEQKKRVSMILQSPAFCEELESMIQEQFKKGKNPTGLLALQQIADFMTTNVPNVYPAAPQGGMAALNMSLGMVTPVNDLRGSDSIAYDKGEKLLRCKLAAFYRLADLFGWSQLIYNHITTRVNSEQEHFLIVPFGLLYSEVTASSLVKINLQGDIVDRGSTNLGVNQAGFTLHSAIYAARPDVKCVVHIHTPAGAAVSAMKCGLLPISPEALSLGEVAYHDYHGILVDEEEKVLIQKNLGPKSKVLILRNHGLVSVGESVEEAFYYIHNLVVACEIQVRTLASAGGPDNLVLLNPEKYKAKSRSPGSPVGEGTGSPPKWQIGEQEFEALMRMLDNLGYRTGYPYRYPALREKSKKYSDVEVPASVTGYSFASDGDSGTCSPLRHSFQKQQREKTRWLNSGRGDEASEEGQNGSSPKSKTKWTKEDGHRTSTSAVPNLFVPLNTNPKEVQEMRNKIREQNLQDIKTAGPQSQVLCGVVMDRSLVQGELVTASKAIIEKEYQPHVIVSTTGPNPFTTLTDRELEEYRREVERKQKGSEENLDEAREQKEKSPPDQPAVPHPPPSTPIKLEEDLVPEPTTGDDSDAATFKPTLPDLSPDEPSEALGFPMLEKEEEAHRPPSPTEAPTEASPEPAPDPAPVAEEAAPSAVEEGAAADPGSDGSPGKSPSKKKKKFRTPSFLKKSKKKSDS
inactive: [1] 0.03 | [2] 0.016 | [3] -0.01 | [4] -0.021 | [5] 0.015

AGL (UniProt P35573)
UniProt P35573, sequence (P35573 whole entry, looked up): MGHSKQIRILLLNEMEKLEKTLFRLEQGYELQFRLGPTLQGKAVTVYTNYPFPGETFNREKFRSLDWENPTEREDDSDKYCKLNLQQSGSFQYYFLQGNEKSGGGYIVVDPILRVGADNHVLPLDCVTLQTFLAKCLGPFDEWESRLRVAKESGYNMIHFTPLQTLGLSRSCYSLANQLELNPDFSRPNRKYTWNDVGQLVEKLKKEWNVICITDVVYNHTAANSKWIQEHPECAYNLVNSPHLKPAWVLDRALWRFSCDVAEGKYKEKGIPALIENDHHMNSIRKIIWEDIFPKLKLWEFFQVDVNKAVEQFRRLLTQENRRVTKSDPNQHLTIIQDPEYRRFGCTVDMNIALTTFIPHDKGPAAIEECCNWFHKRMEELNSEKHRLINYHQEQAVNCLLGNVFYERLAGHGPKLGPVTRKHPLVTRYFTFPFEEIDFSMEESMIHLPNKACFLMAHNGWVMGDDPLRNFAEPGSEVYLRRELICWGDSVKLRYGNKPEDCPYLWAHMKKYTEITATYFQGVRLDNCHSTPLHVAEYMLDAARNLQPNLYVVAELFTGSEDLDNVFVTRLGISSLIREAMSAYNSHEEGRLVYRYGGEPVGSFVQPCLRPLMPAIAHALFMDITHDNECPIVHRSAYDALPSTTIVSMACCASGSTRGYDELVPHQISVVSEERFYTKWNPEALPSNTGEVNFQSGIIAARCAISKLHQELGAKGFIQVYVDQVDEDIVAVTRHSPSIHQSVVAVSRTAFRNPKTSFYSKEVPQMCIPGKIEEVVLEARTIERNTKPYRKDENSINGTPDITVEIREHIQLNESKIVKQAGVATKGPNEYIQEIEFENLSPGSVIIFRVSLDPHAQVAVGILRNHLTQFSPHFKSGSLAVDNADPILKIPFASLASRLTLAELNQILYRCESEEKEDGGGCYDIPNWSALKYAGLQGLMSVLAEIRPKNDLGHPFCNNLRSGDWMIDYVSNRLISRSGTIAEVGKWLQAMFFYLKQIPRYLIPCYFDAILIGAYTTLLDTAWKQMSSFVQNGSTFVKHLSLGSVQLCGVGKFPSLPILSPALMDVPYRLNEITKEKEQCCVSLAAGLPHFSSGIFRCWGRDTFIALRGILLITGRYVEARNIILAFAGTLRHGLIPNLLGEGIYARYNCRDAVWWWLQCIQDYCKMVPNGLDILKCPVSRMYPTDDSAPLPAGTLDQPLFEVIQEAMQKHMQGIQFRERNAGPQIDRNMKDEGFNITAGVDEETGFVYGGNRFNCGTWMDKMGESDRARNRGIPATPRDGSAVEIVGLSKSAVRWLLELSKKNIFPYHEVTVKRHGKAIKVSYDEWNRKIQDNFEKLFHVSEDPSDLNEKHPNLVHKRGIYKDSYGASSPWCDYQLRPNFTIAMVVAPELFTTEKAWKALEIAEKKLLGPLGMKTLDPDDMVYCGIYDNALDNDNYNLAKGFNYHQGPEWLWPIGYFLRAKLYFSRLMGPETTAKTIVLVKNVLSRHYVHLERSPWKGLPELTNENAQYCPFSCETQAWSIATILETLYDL
inactive: [1] 0.022 | [2] 0.028 | [3] 0.036 | [4] 0.035 | [5] 0.086

ARGLU1 (UniProt Q9NWB6)
inactive: [1] 0.049 | [2] 0.009 | [3] 0.036 | [4] -0.026 | [5] 0.074

ASNS (UniProt P08243)
UniProt P08243, sequence (P08243 whole entry, looked up): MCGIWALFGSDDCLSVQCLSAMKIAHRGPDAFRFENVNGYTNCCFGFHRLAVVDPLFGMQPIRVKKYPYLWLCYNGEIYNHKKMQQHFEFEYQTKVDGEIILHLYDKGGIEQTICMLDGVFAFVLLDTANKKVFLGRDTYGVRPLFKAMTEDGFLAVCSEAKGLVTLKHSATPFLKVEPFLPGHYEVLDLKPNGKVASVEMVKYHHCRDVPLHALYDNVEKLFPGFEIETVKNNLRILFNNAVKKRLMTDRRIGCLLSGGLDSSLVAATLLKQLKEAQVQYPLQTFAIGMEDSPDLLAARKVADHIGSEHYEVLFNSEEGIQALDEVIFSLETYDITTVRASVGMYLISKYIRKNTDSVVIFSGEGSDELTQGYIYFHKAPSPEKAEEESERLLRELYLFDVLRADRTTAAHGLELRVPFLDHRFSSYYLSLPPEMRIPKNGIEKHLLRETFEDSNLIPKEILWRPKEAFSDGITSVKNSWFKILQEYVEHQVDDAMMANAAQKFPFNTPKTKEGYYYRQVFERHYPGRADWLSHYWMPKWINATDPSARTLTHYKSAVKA
inactive: [1] 0.006 | [2] 0.021 | [3] 0.027 | [4] 0.057 | [5] 0.033

ADD1 isoform 4 (UniProt P35611)
inactive: [1] 0.22 | [2] 0.088 | [3] 0.12 | [4] -0.099 | [5] -0.571

ACADS (UniProt P16219)
inactive: [1] -0.015 | [2] 0.069 | [3] 0.054 | [4] 0.013 | [5] 0.003

AKR1C3 (UniProt P42330)
UniProt P42330, sequence (P42330 whole entry, looked up): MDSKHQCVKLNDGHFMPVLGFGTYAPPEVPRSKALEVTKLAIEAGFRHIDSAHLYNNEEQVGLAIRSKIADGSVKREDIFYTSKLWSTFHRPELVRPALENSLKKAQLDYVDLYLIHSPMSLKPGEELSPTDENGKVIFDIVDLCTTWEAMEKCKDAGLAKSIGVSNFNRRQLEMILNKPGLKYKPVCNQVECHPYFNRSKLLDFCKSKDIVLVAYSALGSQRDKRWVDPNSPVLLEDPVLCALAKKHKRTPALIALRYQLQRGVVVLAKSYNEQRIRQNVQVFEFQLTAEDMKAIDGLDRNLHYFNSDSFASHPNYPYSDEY
inactive: [1] 0.031 | [2] 0.05 | [3] 0.022 | [4] -0.04 | [5] 0.031

ADK, A0A5F9ZH76
inactive: [1] -0.136 | [2] 0.197

ALDH18A1 (UniProt P54886)
inactive: [1] -0.018 | [2] -0.032 | [3] 0.019 | [4] -0.005 | [5] 0.034

ANKRD40 (UniProt Q6AI12)
inactive: [1] 0.133 | [2] 0.072 | [3] 0.536 | [4] -0.156 | [5] 0.053

ABHD17B (UniProt Q5VST6)
inactive: [1] 0.014 | [2] 0.044 | [3] -0.028 | [4] -0.044 | [5] -0.198

ABHD11 (UniProt Q8NFV4)
inactive: [1] 0.072 | [2] -0.031 | [3] 0.028 | [4] -0.021 | [5] -0.098
